Data on 98 molecules can be found in ChEMBL document CHEMBL4888484, “Replenishing the malaria drug discovery pipeline: Screening and hit evaluation of the MMV Hit Generation Library 1 (HGL1) against asexual blood stage Plasmodium falciparum ,using a nano luciferase reporter read-out” (2022).

Usually % Inhibition stands for the drop in the measured response relative to a control, in per cent.

Structures are written as SMILES. Among all 4,800 compounds or so, about 420 (8.8%) showed an effect of 50% or more. This is one part of a sample in which strong results are shown more often than they occur.

In this experiment the test system is Plasmodium falciparum. Kind of experiment: Confirmatory screen in NF54 nanoGlo assay, in single point, at 2uM, 72h. The experiment is classed as functional, Erythrocyte. Particulars: timepoint 72 hour.
Consider `O=C(NC1CCOCC1)c1ccc(-c2ccc(F)c(F)c2F)cn1`, for which the “% Inhibition” value came to 6%.

In the case of `O=S(=O)(c1ccccc1Br)N1CC[C@H]1c1ccccc1`, the “% Inhibition” value is given as -6%.

Turning to `C[C@@]1(C(=O)NCc2ccccc2)Cn2nc(-c3ccccc3)cc2C(=O)N1c1ccc2c(c1)OCCO2`, the “% Inhibition” value stood at 58%.

In the case of `COc1ccc(C(=O)N2c3ncnn3C(c3ccccc3)CC2c2ccc(C)cc2)cc1OC` (stereo not drawn), the “% Inhibition” value is recorded as 78%.

On to `Cn1cc(C(=O)NCC2CCN(S(=O)(=O)c3cccs3)CC2)cn1`, for which the “% Inhibition” value was -2%.

For the molecule `CCc1ccc(NCc2c(OCc3ccc(Br)cc3)ccc3ccccc23)cc1`, the “% Inhibition” value came to -11%.

For `O=C(NC[C@H]1CCCO1)N1CCN(c2nccs2)C(=O)C1`, the “% Inhibition” value stood at 1%.

On to `Cc1nc2ccccc2n1CCC(=O)N1CCN(Cc2ccc3c(c2)OCO3)CC1`, for which the “% Inhibition” value is 2%.

In the case of `O=C(CC1CCOCC1)NCc1ccccn1`, the “% Inhibition” value is given as -11%.

Regarding `CNS(=O)(=O)CC(=O)Nc1cc(Br)c(F)cc1F`, the “% Inhibition” value is reported as -12%.

In the case of `O=C(Nn1cnc2ccccc2c1=O)c1cnccn1`, the “% Inhibition” value was 2%.

For `CCCC(=O)Nc1ccc(N2CCN(CC(=O)N(CC)CC)CC2)cc1C(=O)O`, the “% Inhibition” value is -2%.

Consider `COc1ccc(C2=Nc3ccc(S(=O)(=O)N4CCOCC4)cc3S(=O)(=O)N2)cc1`, for which the “% Inhibition” value is -10%.

For `CC1(C)C2OCCCC2C1(N)C(=O)Nc1cn[nH]c1` (stereo not drawn), the “% Inhibition” value is given as 4%.

In the case of `COc1ccnc(NCc2ccc(N3CCOCC3)cc2)n1`, the “% Inhibition” value was -3%.

Turning to `O=C1C[C@@H](C(=O)N2CCC3(CCCCC3)C2)CCN1`, the “% Inhibition” value is -3%.

Take `c1coc(CNc2nc(Nc3cccc4ccccc34)nc3ccccc23)c1`: the “% Inhibition” value is listed as 20%.

With `Cc1nc2cccnc2n1-c1cc(C(=O)NCc2ccccc2Cl)ccc1Cl`, the “% Inhibition” value is on record as -2%.

As to `O=C1CC(C(=O)N2CCCCC2c2nc(-c3ccccc3)c[nH]2)CN1` (stereo not drawn), the “% Inhibition” value worked out at 3%.

As to `CCn1cc(C(=O)Nc2ccc(C(=O)N3CCCCC3)cc2)cn1`, the “% Inhibition” value was 1%.

For `Cn1cccc1CNCc1ccncc1`, the “% Inhibition” value is 0%.

Turning to `O=C(Nc1cccc2ccccc12)c1nn[nH]c1NS(=O)(=O)c1ccccc1`, the “% Inhibition” value was -9%.

On to `Oc1ccc2ncccc2c1[C@@H](Nc1ccccn1)c1cccc(Br)c1`, for which the “% Inhibition” value was 67%.

As to `Cc1nc2ccccc2n1CC1CCCN1C(=O)C1CCc2cccnc21` (stereo not drawn), the “% Inhibition” value is reported as -7%.

For the molecule `C[C@@H](CC(=O)Nc1cncnc1-n1cccn1)c1ccccc1`, the “% Inhibition” value was -3%.

Consider `CCN(C(=O)Cn1ncn2nc(-c3cccc4ccccc34)cc2c1=O)c1ccccc1`, for which the “% Inhibition” value was 1%.

`O=C(Cn1nnc2ccccc21)N(Cc1ccccc1)C1(C(=O)Nc2ccc3c(c2)OCO3)CCCCC1`: the “% Inhibition” value is reported as 23%.

For `Cc1cc(N2C(=O)CCS2(=O)=O)ccc1S(=O)(=O)NC1CCCC1`, the “% Inhibition” value came to 7%.

As for `Cc1noc(C(C)(C)NC(=O)Nc2c[nH]nc2-c2nccs2)n1`, the “% Inhibition” value is -7%.

Turning to `CCCn1c(C)nnc1COC(=O)c1ncoc1C`, the “% Inhibition” value is -5%.

Turning to `O=C(O)[C@H]1CC(=O)N(c2ccc3nc(-c4cccc(F)c4)oc3c2)C1`, the “% Inhibition” value is -6%.

Turning to `C=C1C(C)C2C(Cc3c[nH]c4ccccc34)NC(=O)C23C(=O)CC(O)C(O)CC(C)C/C=C/C3C1O` (stereo not drawn), the “% Inhibition” value stood at 44%.

For the molecule `CC(C)(C)OC(=O)N1CCc2ncn(Cc3ccc(F)cc3)c(=O)c2C1`, the “% Inhibition” value is -7%.

As for `CCn1cnnc1C1CCN([C@@H](C)C(=O)Nc2ccccc2C)CC1`, the “% Inhibition” value is reported as -7%.

`CCN(CC)CCn1c2ccccc2n2cc(-c3ccc(Br)cc3)nc12`: the “% Inhibition” value is recorded as 59%.

Regarding `Cc1nn(-c2ncccn2)c2c1[C@@H](c1ccccc1)CC(=O)N2`, the “% Inhibition” value was found to be -16%.

For the molecule `Cc1cccc(CNC(=O)NC2CCOC2c2ccc(Cl)cc2)n1` (stereo not drawn), the “% Inhibition” value is -15%.

`C[C@@H]1CN(C[C@@H]2CN(CCOCc3ccccc3)C[C@@H]2CO)C[C@H](C)O1`: the “% Inhibition” value is recorded as -5%.

For `CC(C)C1(CNC(=O)C(=O)c2cc(S(N)(=O)=O)cn2C)CC1`, the “% Inhibition” value is -3%.

For the molecule `CCc1n[nH]c(C(=O)N2CC3CCCN3CC2CC)c1Br` (stereo not drawn), the “% Inhibition” value came to 7%.

For the molecule `CC(C)(C)CCN1CCN(S(=O)(=O)C[C@H]2CCCS(=O)(=O)C2)CC1`, the “% Inhibition” value was -3%.

Turning to `Cc1ccccc1[C@H]1CCN(c2ccc(NC(=O)c3ccc(Cl)cc3)c(C(=O)O)c2)C1`, the “% Inhibition” value is -11%.

In the case of `CC(C)C(=O)N1CC[C@H](CC(=O)NCc2ccncc2)C1`, the “% Inhibition” value is on record as 0%.

Take `CCCc1nc(N2CCCN(C(=O)C3CCCCC3)CC2)c2c(C)nn(-c3ccccc3)c2n1`: the “% Inhibition” value is recorded as 0%.

Consider `CCn1cc(C#N)c(=O)c2cc(F)c(N3CCN(Cc4ccccc4)CC3)cc21`, for which the “% Inhibition” value is listed as 69%.

On to `Cc1ccc(/N=C(/Nc2ccc(Br)cc2)c2cc(C(C)(C)C)c(O)c(C(C)(C)C)c2)cc1`, for which the “% Inhibition” value is on record as -15%.

For `O=C(Nc1ccc(Cl)cc1)c1cccc(N2C(=O)C3CCC(c4ccccc4)CC3C2=O)c1` (stereo not drawn), the “% Inhibition” value was determined as -5%.

For `COc1ccc(C(=O)Nc2nnc([C@H]3CC(=O)N(c4ccc(C)cc4)C3)o2)cc1OC`, the “% Inhibition” value is recorded as -16%.

Consider `Cn1ncnc1CCNC(=O)NC(C1CCCC1)C1CCCC1`, for which the “% Inhibition” value was 1%.

On to `CC(=O)c1cc(-c2cc(O)cc(CC[C@H]3CCCCN3)c2)ccc1O`, for which the “% Inhibition” value amounted to 78%.

`CCC(=O)N(Cc1ccc(-c2ccc(Cl)cc2)o1)[C@H]1CCS(=O)(=O)C1`: the “% Inhibition” value is reported as 38%.

`Cc1nn(C)c(C)c1-c1cc(C(=O)Nc2cc(F)ccc2F)c2c(C)nn(C)c2n1`: the “% Inhibition” value turned out to be -5%.

`COc1cccc(CNC(=O)c2sc(Nc3ccc(C)cc3C)nc2C)c1`: the “% Inhibition” value is reported as -13%.

Take `Cn1cccc1C(=O)N1CCCN(S(C)(=O)=O)[C@H]2CCC[C@H]2C(=O)NCC1`: the “% Inhibition” value turned out to be 0%.

As to `CCc1ccc(C2=Nc3cccnc3N(CC(=O)Nc3c(C)cc(C)cc3C)C(=O)C2)cc1`, the “% Inhibition” value is given as -4%.

Regarding `NS(=O)(=O)Cc1ccc(CNc2ccc3ccc(F)cc3n2)cc1`, the “% Inhibition” value is given as 3%.

In the case of `O=C(c1cccc(C(=O)N2CCN(C(c3ccccc3)c3ccccc3)CC2)c1)N1CCN(C(c2ccccc2)c2ccccc2)CC1`, the “% Inhibition” value was 63%.

Turning to `CC1=CCN(C(=O)Nc2nccs2)CC1`, the “% Inhibition” value is on record as 7%.

Turning to `O=C(NC(c1ccccc1)c1ccccc1)C1=COCCO1`, the “% Inhibition” value amounted to -9%.

Turning to `CCn1nc(C(=O)N(C2CCCCC2)C2CC2)c2ccccc2c1=O`, the “% Inhibition” value was -10%.

For the molecule `CC1Cc2cc(-c3ccc(CNC(=O)C(C)(O)C4CC4)cc3)ccc2O1` (stereo not drawn), the “% Inhibition” value is reported as 4%.

With `CC[n+]1c(C)n(C2CCCCC2)c2ccc(C(=O)OC)cc21`, the “% Inhibition” value came to 0%.

For `Cc1nn(C)c(C)c1OCc1nnc(C2CCC2)n1C`, the “% Inhibition” value is listed as -14%.

Take `Clc1ccc(C[n+]2ccc(-c3nc4ccccc4o3)cc2)c(Cl)c1`: the “% Inhibition” value was 58%.

Consider `Cc1ccc(Oc2ccccc2CNC(=O)[C@@H]2CCC(=O)N2)cc1`, for which the “% Inhibition” value came out at -6%.

Take `COc1ccc(-n2nc(C)c(Cc3ccc(Cl)cc3)c2O)cc1`: the “% Inhibition” value is 0%.

Turning to `CCC(=O)N1CCN(c2cc(Nc3ccc(C)cc3)nc(C)n2)CC1`, the “% Inhibition” value was -1%.

Consider `CCn1cc(Cl)c(C(=O)N2N=C3/C(=C/c4ccc(C)cc4)CCCC3C2c2ccc(C)cc2)n1` (stereo not drawn), for which the “% Inhibition” value is given as 7%.

Consider `CCN1CCN(C2CCN(c3ncc(F)c(OC)n3)CC2)CC1`, for which the “% Inhibition” value is listed as 48%.

On to `CC(C)NC(=O)c1ccc(CN2C(=O)COc3ccc(C(=O)COc4ccc(F)c(F)c4)cc32)o1`, for which the “% Inhibition” value is reported as 4%.

`CC[C@@H](CO)NC(=O)Nc1ccc(Cl)cc1`: the “% Inhibition” value was 6%.

As for `CCCN(Cc1c(C)nn(-c2ccccc2)c1N1CCN(CC)CC1)S(=O)(=O)c1ccc(C)cc1`, the “% Inhibition” value was -5%.

As to `CNC(=O)CCS(=O)(=O)CCCC(=O)Nc1c(C)cc(C)cc1C`, the “% Inhibition” value came out at -14%.

With `FCCn1ncnc1CN1CCCCC[C@H]1C1CCCCC1`, the “% Inhibition” value was 4%.

For `CNC(=O)CNC(=O)c1cccc(Cl)c1`, the “% Inhibition” value is listed as -1%.

On to `C[C@@H](NC(=O)Nc1ccc(Cl)c(Cl)c1)C(=O)O`, for which the “% Inhibition” value came to 5%.

Consider `COC(=O)c1c(NC(=O)[C@H]2CCCN(S(=O)(=O)c3cnn(C)c3C)C2)cnn1C`, for which the “% Inhibition” value is listed as 4%.

Regarding `CC(C)c1cc(=O)[nH]c(-n2nc(C3CC3)cc2NC(=O)Cc2ccc(Cl)cc2)n1`, the “% Inhibition” value turned out to be 69%.

Turning to `Cc1cc(F)ccc1CS(=O)(=O)N1CCC(CN2CCOCC2)CC1`, the “% Inhibition” value is given as -8%.

Regarding `Cn1c(=O)c2ccnn2c2ccc(C(=O)NC3CCN(Cc4ccccc4)CC3)cc21`, the “% Inhibition” value is listed as 23%.

Consider `Oc1cc(CC[C@H]2CCCCN2)cc(-c2cnc3ccccc3n2)c1`, for which the “% Inhibition” value was 73%.

For `Cc1nc2cc(F)ccc2cc1C(=O)N1CCN(S(=O)(=O)c2ccc(Br)cc2)CC1`, the “% Inhibition” value came to 0%.

For the molecule `Cn1nc(N)c2cc(C(F)(F)F)ccc21`, the “% Inhibition” value turned out to be -2%.

As to `Oc1ccccc1-c1cnc(C(F)(F)F)s1`, the “% Inhibition” value was 94%.

As for `Cc1occc1C(=O)NC1(c2ccccc2)CCOCC1`, the “% Inhibition” value was -5%.

`O=C(c1ccccc1Cl)N1CCC[C@H](n2cnc3ccccc3c2=O)C1`: the “% Inhibition” value is reported as 18%.

Consider `CN(C)Cc1ccc(NC(=O)c2cc(F)cc3c(=O)c4cc(F)ccc4[nH]c23)cc1`, for which the “% Inhibition” value is given as 79%.

In the case of `COc1ccc(O)c([C@H]2Nc3ccccc3-n3c(-c4ccc(C)cc4)c4c(=O)n(C)c(=O)n(C)c4c32)c1`, the “% Inhibition” value was 25%.

As for `Cn1n[n+](CC(=O)Nc2ccccc2Cl)c2ccccc21`, the “% Inhibition” value is given as -5%.

`FC(F)(F)C1CN(c2nc(-c3ccccn3)nc3c2CCC3)C1`: the “% Inhibition” value worked out at 67%.

As for `COc1ccc2nc(O)c(C(=O)Nc3ccc4c(c3F)CCNC4)cc2c1`, the “% Inhibition” value was 99%.

As to `CC(C)CCn1c(=O)c2sccc2n(CC(=O)N(C)c2ccccc2)c1=O`, the “% Inhibition” value is given as 5%.

`CCC[C@]1(C)NC(=O)N(c2csc(-c3ccccc3)n2)C1=O`: the “% Inhibition” value is -3%.

Turning to `c1ccc(C2=NN(c3ccc(-c4cc(-c5ccccc5)[n+](-c5ccccc5)c(-c5ccccc5)c4)cc3)[C@H](c3ccccc3)C2)cc1`, the “% Inhibition” value is 94%.

`COc1ccc(N2CCN(Cc3cc(-c4ccc(Cl)cc4)no3)CC2)cc1`: the “% Inhibition” value is on record as -22%.

`O=C(NC1CCN(Cc2ccccc2)CC1)c1cncc(O)c1`: the “% Inhibition” value was found to be -10%.

As to `O=C1C[C@H](c2cccnc2)c2cnn(C3CCCC3)c2N1`, the “% Inhibition” value turned out to be 6%.

For `Cc1nc(C)c(CN2C(=O)C3CCCCC3C2=O)s1` (stereo not drawn), the “% Inhibition” value is listed as -2%.
